Source: PubChem
IL1B secr inh = blocks inflammasome-driven IL-1 beta release | THP-1 LPS/ATP IL-1B secretion, AlphaLISA, 16 h; stronger effect = lower value | activity change, % at 57.5 µM | 360,000 compounds, 4.7% hits | AID 743279; in the data active means activity change below about -50%; inconclusive means mostly about -30% to -49%
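Secreted IL-1B measured by AlphaLISA bead assay after 16 h compound exposure of THP-1 cells; compounds (final up to 57.5 uM) added 1 h before LPS (250 ng/mL) and ATP (1.25 mM) stimulation; lower signal means less secretion.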
SW480 rereplic = DNA re-replication induction in SW480 cells. SW480 DNA re-replication, Hoechst DNA content imaging, 48 h. AID 624297. 340,000 compounds, 1.8% hits. Potency, µM (doses to about 46.1 µM), hits mostly activators; further: nearly all actives have a fitted effect of over 55% in size
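DNA re-replication was detected as more nuclei of elevated Hoechst intensity after 48 hr exposure to compound (23 nL pinned per well of 250 cells).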
MCF10A rereplic = inducers of DNA re-replication in MCF 10A breast cells. MCF 10A DNA re-replication, Hoechst nuclear intensity, 48 h. Potency, µM (top dose mostly 46.1 µM), most hits filed as activators. 350,000 compounds, 2.9% hits. AID 624296; further: nearly all actives have a fitted effect of over 50% in size
RORgamma inh = inhibitors of mouse ROR gamma transcriptional activity; Drosophila S2 Gal4-RORgamma UAS-luciferase reporter, 20 h; P51450; AID 2551; 310,000 compounds, 5.4% hits; Potency, µM (doses to about 53.6 µM), actives largely listed as inhibitors; further: nearly all actives have a fitted effect of over 60% in size
Target sequence (P51450 whole entry, looked up, the tested form may be a part): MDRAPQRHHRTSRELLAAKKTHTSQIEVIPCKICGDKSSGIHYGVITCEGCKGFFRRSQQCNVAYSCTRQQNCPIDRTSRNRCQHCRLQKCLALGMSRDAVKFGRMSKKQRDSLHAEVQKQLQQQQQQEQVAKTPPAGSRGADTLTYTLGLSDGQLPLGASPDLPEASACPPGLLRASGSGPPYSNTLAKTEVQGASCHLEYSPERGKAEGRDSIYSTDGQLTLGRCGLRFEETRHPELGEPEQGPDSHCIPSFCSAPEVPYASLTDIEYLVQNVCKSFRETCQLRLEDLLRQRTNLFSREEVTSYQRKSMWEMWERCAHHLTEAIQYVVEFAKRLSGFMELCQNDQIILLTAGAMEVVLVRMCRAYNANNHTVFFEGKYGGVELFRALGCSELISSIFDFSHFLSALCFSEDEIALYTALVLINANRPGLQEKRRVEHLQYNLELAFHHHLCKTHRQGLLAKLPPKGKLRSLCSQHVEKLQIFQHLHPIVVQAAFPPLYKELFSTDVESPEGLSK
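Stably transfected Drosophila Schneider cells are the test system, with ROR gamma fused to Gal4 and luciferase under UAS control; luminescence is read after 20 hr of 700 uM copper sulfate induction at ambient temperature.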
VP16 counter = inhibits Gal4-VP16 luciferase reporter, ROR gamma counter-screen; Drosophila S2 Gal4-VP16 UAS-luciferase, luminescence, 20 h; Potency, µM (top dose mostly 53.6 µM), usual class: inhibitors; 310,000 compounds, 3.5% hits; AID 2546;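 further: Gal4-VP16 expression switched on by copper sulfate through the metallothionein promoter; nearly all actives have a fitted effect of over 50% in size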
Hits are given with their value; 0 = inactive; ? = inconclusive; - = no result shown; ! = not confirmed by another sample; [ ] = another dose, or the depositor's remark. Most compounds without a hit are left out; they make up all but 11% or so of the library. Unless noted, the call rests on the fitted dose curve; in most records, active means well fitted curve in the direction sought with a large enough effect; inconclusive means small, poorly fitted or top-dose-only effect, or another doubt; inactive means no such curve, though single readings can be large; an effect the other way counts as inactive or inconclusive.

SMILES	IL1B secr inh	SW480 rereplic	MCF10A rereplic	RORgamma inh	VP16 counter
O=C(CCNc1ccc(F)c(Cl)c1)c1ccco1	-101	?	?	?	?
COc1cc(OC)c2c(-c3cccc(-c4ccc(N(C)C)cc4)c3)cc(=O)oc2c1	0	4.11µM	?	0	0
Cn1cc(/C=C(\C#N)C(=O)Nc2ncc(Cc3cccc(Cl)c3)s2)c2ccccc21	-	-	-	3.2µM	1.4µM
C=C1C(=O)OC2C1CCC(C)=C1C(=O)C3OC3(C)C12 (stereo unspecified)	-104.5	?	?	-	-
C/C(=N\NC(=S)NC(C)C)c1ccco1	0	0	0	?	4.47µM
COc1ccc(S(=O)(=O)N2CCC[C@@H]2C(=O)N2CCC[C@H]2C(=O)NCc2ccncc2)cc1C	0	-	-	-	-
CCN(C(=O)COC(=O)c1ccc([N+](=O)[O-])o1)C1CCCCC1	0	0	0	-	-
O=C(COC(=O)c1cc(S(=O)(=O)N2CCOCC2)c(Cl)cc1Cl)NC1CC1	-97	0	0	-	-
CCn1c(-c2cccnc2)n[nH]c1=S	0	0	0	?	0
Oc1ccccc1-c1nc(NCc2ccco2)c2ccccc2n1	0	0	?	0	0
COc1ccccc1Oc1ccc2c(c1)C(=O)N(c1cccc3ncccc13)C2=O	0	0	0	?	10µM
Cc1c(C)n(-c2ccc(Cl)cc2)c2ncnc(N)c12	0	0	0	0	0
CCN1C(=O)c2ccc(C(=O)Nc3ccc4c(c3)OCO4)cc2C1=O	0	?	0	0	?
CC(=O)Nc1ccc(/C=C(\C#N)C(=O)NCc2ccccc2)cc1	-67.8	0	0	0	0
O=C(CSc1nnc(-c2ccccc2F)n1C1CC1)Nc1cccnc1Cl	0	0	0	?	40µM
CCOC(=O)c1nn(-c2ccccc2Cl)c(=O)cc1OCC(=O)Nc1cccc(OC)c1	0	0	?	-	-
CC(=O)O[C@H]1C2OC(=O)C(C)=C2[C@@H]2OC(=O)[C@]3(CCC4OC41C)OC23 (stereo partly specified)	-72	0	?	0	0
CCn1c(C)nc2cc(C(=O)NNC(=S)Nc3ccccc3Cl)ccc21	0	0	0	11µM	20µM
Fc1ccc(C2c3cccn3CCN2C(=S)Nc2cccc(F)c2)cc1 (stereo unspecified)	0	0	0	10µM	0
CCOc1ccc(N(CC(=O)N/N=C/c2ccccn2)S(=O)(=O)c2ccc(Cl)cc2)cc1	0	?	0	10µM	?
CCn1c(SCC(N)=O)nnc1-c1ccc(OC)c(OC)c1	0	0	0	0	0
CCOC(=O)/C(=C\c1cn(C)c2ccccc12)[N+](=O)[O-]	-85	?	?	?	0
Cn1c(N)c(C(=O)COC(=O)/C=C/c2cccc(Cl)c2)c(=O)n(C)c1=O	0	0	0	-	-
Cc1cc(C)cc(CC(=O)N2CCC2(C)C(=O)NS(=O)(=O)c2ccc(Br)cc2)c1 (stereo unspecified)	0	-	-	-	-
CSc1nc2ccc3nc(NC(=O)C4COc5ccccc5O4)sc3c2s1 (stereo unspecified)	0	0	0	10µM	0
SMILES	IL1B secr inh	SW480 rereplic	MCF10A rereplic	RORgamma inh	VP16 counter
COc1ccc(CN2CCC2(C)C(=O)NCc2ccc3c(c2)OCO3)c2ccccc12 (stereo unspecified)	0	-	-	-	-
N#Cc1ccc(S(=O)(=O)N2CCN(Cc3cccs3)CC2)cc1	0	0	0	-	-
O=S(=O)(Nc1cccnc1Cl)c1ccc(F)cc1	0	0	0	0	0
Nc1nonc1C(=O)NCCNCc1cc(Br)ccc1OCc1ccc(F)cc1	-65.2	0	?	0	12.6µM
CC(=O)Nc1ccc(C=C(C#N)c2ccc(C)cc2)cc1	0	-	-	-	-
O=C(Cc1ccccc1)NC(=S)Nc1ccc2oc(-c3ccccc3F)nc2c1	0	?	0	4µM	?
O=C(NC1CCCCC1)c1[nH]c(C(F)(F)F)nc1-c1ccccc1	0	-	-	-	-
COc1cc(CNn2c(C)n[nH]c2=S)cc(Br)c1OCc1ccc(F)cc1	0	0	0	10µM	0
CCc1cccc2c(C(=O)COC(=O)c3c(C)noc3C)c[nH]c12	0	?	23µM	0	0
NS(=O)(=O)c1ccc(NCc2cc(Cl)ccc2OCc2ccc(F)cc2)cc1	-56.7	0	?	?	0
